Screens deposited in PubChem by National Center for Advancing Translational Sciences (NCATS).
This is a sample that favours compounds with a hit; in the whole collection about 1.3% have one here.
ALOX12 inh = ALOX12 (human) lipoxygenase inhibition | P18054 | purified 12hLO, xylenol orange hydroperoxide absorbance | Potency, µM (titrated, usually from 108 µM), for inactives: at the top dose activity change, negative = inhibition, actives largely listed as inhibitors | 1.1% of 580,000 active | AID 1671190; note: potency is the fitted concentration of half-maximal effect; % is set by controls: 0 for no effect and ±100 for the full control effect
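Hydroperoxide product was detected by ferrous iron/xylenol orange as the 573 to 405 nm absorbance ratio. Arachidonic acid at 40 uM (final) was turned over for 30 min at room temperature by 150 nM human 12hLO, pH 7.0 Hepes buffer, after 15 min compound preincubation.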
TRPML1 agonist = activates the human TRPML1 channel | activation, % (test concentration not listed) | TRPML1-expressing cells, Ca2+ dye fluorescence, FDSS | AID 624414 | 0.12% of 410,000 active; in the data active = activation above about 50%; inconclusive = mostly about 30% to 49%; note: 0% is about no effect
Target sequence (Q9GZU1 whole entry, looked up): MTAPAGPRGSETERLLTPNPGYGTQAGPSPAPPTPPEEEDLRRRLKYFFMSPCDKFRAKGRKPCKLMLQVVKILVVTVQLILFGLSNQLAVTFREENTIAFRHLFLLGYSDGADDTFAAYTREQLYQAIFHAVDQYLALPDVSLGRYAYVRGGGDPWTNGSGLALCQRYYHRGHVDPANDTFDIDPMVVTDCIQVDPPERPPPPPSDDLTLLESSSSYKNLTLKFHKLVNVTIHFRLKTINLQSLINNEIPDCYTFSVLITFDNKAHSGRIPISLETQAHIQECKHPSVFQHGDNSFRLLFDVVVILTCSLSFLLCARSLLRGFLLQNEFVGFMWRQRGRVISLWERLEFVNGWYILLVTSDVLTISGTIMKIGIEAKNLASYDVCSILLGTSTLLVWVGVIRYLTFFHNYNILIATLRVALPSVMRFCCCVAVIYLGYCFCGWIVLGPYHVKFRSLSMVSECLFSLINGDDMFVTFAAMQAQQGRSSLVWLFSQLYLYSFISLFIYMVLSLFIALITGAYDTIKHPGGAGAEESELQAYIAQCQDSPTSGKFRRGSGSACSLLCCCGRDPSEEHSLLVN
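Tetracycline-induced TRPML1-DL cells are seeded and incubated overnight before loading with a no-wash Ca2+ dye and quencher. Agonist activity is taken from the 110 s fluorescence read following compound pin-transfer on an FDSS, before EC80 54-4 challenge.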
Vif-A3G inh = inhibitors of Vif-APOBEC3G interaction; HeLa A3G-eYFP + Vif (tagged APOBEC3G with the HIV-1 protein that degrades it), YFP fluorescence, overnight; 0.076% of 410,000 active; Potency, µM (doses to about 46.1 µM), without a hit: at the top dose activity, negative = active, actives largely listed as inhibitors; AID 602310; Q9HC16; note: potency is the fitted concentration of half-maximal effect; % is set by controls: 0 for no effect and ±100 for the full control effect; nearly all actives have a fitted effect of over 60% in size
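Read-out is eYFP fluorescence (Ex 488/Em 500-530) from Vif-expressing HeLa A3G-eYFP cells; more signal means A3G escaped Vif-mediated degradation. Cells plated overnight, compound pinned in, incubated overnight at 37 deg C.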
Vif-A3F inh = Vif-A3F binding inhibition; HeLa A3F-eYFP + Vif (tagged APOBEC3F with the HIV-1 protein that degrades it), YFP fluorescence increase; Potency, µM (doses to about 46.1 µM), inactives show at the top dose activity, negative = active; 0.2% of 390,000 active; AID 602313; note: potency is the fitted concentration of half-maximal effect; % of control where 0% means no effect; nearly all actives have a fitted effect of over 65% in size
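Fluorescence increase (Ex 488/Em 500-530) after overnight compound treatment at 37 deg C flags inhibition of Vif-driven A3F-eYFP loss in stable HeLa A3F-eYFP/Vif cells seeded overnight beforehand.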
Glioma ERSR ind = inducers of ER stress response in human glioma cells. U87-MG GRP78 promoter luciferase reporter, 16 h. Potency, µM, for inactives: top-dose activation, most hits filed as activators. 0.02% of 420,000 active; note: potency is the fitted concentration of half-maximal effect; series mostly up to about 76 µM; % of control where 0% means no effect; nearly all actives have a fitted effect of over 35% in size
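Stably transfected U87-MG glioma cells carrying a GRP78-based luciferase sensor; 16 h compound incubation. Luminescence end-point read 10 min after Bright-Glo addition at room temperature.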
TRPML1 blocker = blocks the human TRPML1 channel; 0.02% of 390,000 active; TRPML1-inducible cells, Ca2+ dye fluorescence, FDSS; stronger effect = lower value; inhibition of EC80 agonist-evoked calcium signal; activity change, negative = inhibition, % (no concentration beside the values); Q9GZU1; in the data active = activity change below about -50%; inconclusive = between about -30% and that limit;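 note: stimulus is agonist 54-4 at its EC80 concentration; % is set by controls: 0 for no effect and ±100 for the full control effect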
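Calcium fluorescence in TRPML1-DL cells induced overnight with Tet: a 110 s read after compound pin addition, then a 110 s antagonist read after challenge with 54-4 at 4 uM final (EC80).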
* = called active by the depositor; ? = inconclusive; nt = not tested or not shown; [ ] = remark or other dose. Unless noted, calls come from the whole dose curve; as a rule, active = well fitted curve in the direction sought with a large enough effect; inconclusive = small, poorly fitted or top-dose-only effect, or another doubt; inactive = no such curve, though single readings can be large; an effect the other way counts as inactive or inconclusive.

SMILES	ALOX12 inh	TRPML1 agonist	Vif-A3G inh	Vif-A3F inh	Glioma ERSR ind	TRPML1 blocker
CCCC12CN3CC(C)(CN(C1)C3c1cc(Br)ccc1OC)C2=O (stereo not drawn)	29.0%	nt	nt	nt	nt	nt
COc1ccc(/C=C(/C(=O)c2ccc(Cl)cc2Cl)n2cncn2)cc1	?	4.5	-12.5%	-14.0%	-0.3%	2.7
COc1cc(C2CC(=O)N(c3ccc(C)cc3)C3=C2C(=O)OC3)cc(OC)c1OC (stereo not drawn)	-3.6%	nt	nt	nt	nt	nt
COc1ccc(NC(=S)NC(=NS(=O)(=O)c2ccc(Cl)cc2)c2ccccc2)cc1	31.6µM*	0.4	?	?	6.7%	-15.9
COc1cc(Br)c(/C=C(/C#N)C(=O)c2ccccc2)cc1OC	1.5%	nt	nt	nt	nt	nt
Cc1cccn2c(=O)c3cc(C#N)c(=NC(=O)c4ccco4)n(Cc4ccco4)c3nc12	?	-0.6	0.1%	?	-3.6%	-15.2
Cc1ccc(N/N=C(\C#N)C(N)=S)cc1C	2µM*	1.6	1.3%	-0.2%	-0.7%	-7.4
CCCCN(CCC(=O)O)c1ccc(/C=C/c2ccnc3ccccc23)cc1	nt	98.6*	?	nt	-10.9%	nt
Cc1ccc(NC(=S)NNc2ccc([N+](=O)[O-])cc2S(=O)(=O)Nc2ccccc2C(=O)O)cc1C	10µM*	1.0	2.7%	-7.2%	-3.7%	2.7
CCOc1ccc(Cn2c3ccc(OC)cc3c3nc4ccccc4nc32)cc1	-5.0%	2.2	?	11.2µM*	-6.8%	-10.4
COc1cc(OC)c(C=NNC(=S)NC23CC4CC(CC(C4)C2)C3)c(OC)c1	12.6µM*	1.6	-2.3%	-1.0%	-5.2%	9.2
N#CCCn1cc(-c2csc(NC3CCCC3)n2)c2ccccc21	6.31µM*	nt	nt	nt	nt	nt
CN(C)CCNc1ccc2ncn3c4ccc(O)cc4c(=O)c1c23	?	12.9	?	25.1µM*	-0.3%	-8.1
CCN(CC)CCN(C(=O)c1ccc2c(c1)OCCO2)c1nc2c(Cl)cccc2s1	35.5µM*	0.7	1.4%	-2.9%	-5.4%	21.5
Cc1ccc(-c2onc3ccc(-c4cc(C(=O)O)c5cc(Br)ccc5n4)cc23)cc1	7.94µM*	nt	nt	nt	nt	nt
CC1CCN(S(=O)(=O)c2ccc3nc(N4CCN(c5ccccc5F)CC4)ccc3c2)CC1	?	?	0.8%	3.5%	-3.4%	-29.2
CCOCc1cnc(C)nc1NCC(=O)c1c(C)[nH]c2ccc(OC)cc12	12.6µM*	0.4	0.4%	-2.3%	-3.4%	-1.4
O=C(NC(=S)Nc1ccc(Oc2ccc(Cl)cc2)cc1)c1ccccc1	8.91µM*	0.3	10.7%	1.2%	-1.4%	-8.6
Cc1ccn2c(-c3n[nH]c(=S)n3Cc3ccccc3)c(C)nc2c1	8.91µM*	1.4	0.5%	-12.8%	-4.7%	23.5
CC(Sc1n[nH]c(-c2cccs2)n1)C(=O)Nc1ccc(F)cc1 (stereo not drawn)	-13.8%	nt	nt	nt	nt	nt
Cc1ccc(NC(=O)c2ccc(NCCCN3CCC(C)CC3)c([N+](=O)[O-])c2)cc1F	-24.9%	0.1	-26.3%	10µM*	-7.9%	-16.7
C[N+]1(CC[N+]2(C)CCCCC2)CCCCC1	3.98µM*	nt	nt	nt	nt	nt
Cc1nonc1C(=O)N/N=C/c1ccc(O)c(O)c1	?	0.3	-1.8%	11.0%	35.5µM*	1.7
Cc1cc2n(CC(O)COc3ccc(C(C)(C)C)cc3)c(=O)c3ccccc3n2n1 (stereo not drawn)	-25.5%	nt	nt	nt	nt	nt
CCNC(=O)NC(=O)C(C)Sc1cccc2cccnc12 (stereo not drawn)	-28.5%	nt	nt	nt	nt	nt
SMILES	ALOX12 inh	TRPML1 agonist	Vif-A3G inh	Vif-A3F inh	Glioma ERSR ind	TRPML1 blocker
COc1ccccc1NC(=O)Cn1c(=O)n(-c2cccc(C)c2)c(=O)c2c1cc(C)n2C	15.4%	nt	nt	nt	nt	nt
Cc1ccccc1CN1C(=O)CS/C1=N/N=C/c1ccco1	39.8µM*	2.3	1.7%	7.0%	-1.9%	1.5
O=C(CCC(=O)c1ccc2c(c1)OCCCO2)OCc1ccccc1Cl	72.8%	nt	nt	nt	nt	nt
CC(N)(C(=O)O)c1ccc(P(=O)(O)O)cc1 (stereo not drawn)	6.9%	nt	nt	nt	-2.7%	nt
N#Cc1ccc(Oc2cccc(-c3cnc4ccccc4n3)c2)cc1C#N	52.2%	nt	nt	nt	nt	nt
CS(=O)(=O)c1ccc(C(=O)Nc2c(Cl)cc(NC(=O)c3ccco3)cc2Cl)cc1	-25.4%	nt	nt	nt	nt	nt
FC(F)(F)c1cnc(NNC(=S)Nc2ccc(Cl)cc2)c(Cl)c1	44.7µM*	-0.6	-4.3%	-4.8%	-11.2%	4.7
COc1ccc(/C=C/C(=O)c2ccc(C(=O)O)s2)cc1OC	5.62µM*	nt	nt	nt	nt	nt
O=C(NCCN1CCC(n2c(=O)[nH]c3cc(Cl)ccc32)CC1)c1ccc(F)cc1	39.8µM*	nt	nt	nt	nt	nt
CC(=O)Oc1cc2c(cc1Cl)C(c1cccs1)CC1(CC(C)(C)NC(=S)N1)O2 (stereo not drawn)	31.6µM*	1.9	-3.2%	1.9%	5.3%	-19.0
Cc1cccc(CNc2nc(-c3ccc4c(c3)OCO4)nc3ccccc23)c1	39.8µM*	nt	nt	nt	-3.6%	nt
CNc1c(NC(=O)Nc2ccc(F)cc2)c(=O)oc2ccccc12	10µM*	nt	nt	nt	nt	nt
O=C(/C=C/c1ccc(-c2ccccc2Br)o1)c1ccccc1	-45.3%	nt	nt	nt	nt	nt
C/C(=N\N(c1ccccc1)c1ccccc1)c1ccc(Br)cc1	3.1%	nt	nt	nt	nt	nt
O=C(C1=C(O)C(=O)N(CC2CCCO2)C1c1ccccc1)c1ccco1 (stereo not drawn)	-27.3%	-0.6	-2.3%	5.5%	-1.2%	-1.1
COc1ccc(-n2ncc3c(NCCC4=CCCCC4)ncnc32)cc1	3.55µM*	1.2	-1.0%	-1.7%	-2.2%	4.9
O=C(OCC(=O)N1CCN(C(=O)c2ccco2)CC1)c1cc(-c2ccco2)nc2ccccc12	4.47µM*	1.4	-0.7%	0.6%	-1.2%	-1.6
O=C(O)CCCC(=O)N1CCC(Cc2ccccc2)CC1	4.2%	nt	nt	nt	nt	nt
CCN(CC)CCC=C(c1cccs1)c1cccs1	50.1µM*	0.0	-4.5%	?	0.1%	-10.1
O=S1(=O)CCN2C(c3cc(Cl)ccc3Cl)=CSC2=N1	4.7%	nt	nt	nt	nt	nt
O=c1c(-c2ccccc2)c1-c1ccccc1	-27.9%[22.9 µM]	nt	nt	nt	-11.4%	nt
C/C(=N/Nc1ccc2ccccc2c1)c1ccccc1	2µM*	nt	nt	nt	nt	nt
COc1ccccc1NC(=O)C(C)n1nc(C(=O)O)c2ccccc2c1=O (stereo not drawn)	2.5%	nt	nt	nt	nt	nt
Cn1cccc1CN1CCC2(CC1)COc1ccccc1C(=O)N2	56.2µM*	nt	nt	nt	nt	nt
c1cncc(-c2cncnc2NC2CCNCC2)c1	7.94µM*	nt	nt	nt	-2.1%	nt
Cc1cc(N2CCCC2)ccc1/C=C1\NC(=S)N(C)C1=O	?	27.6	?	6.31µM*	-1.9%	-7.4
Cc1ccc(-n2ncc3c(NCCc4ccc(S(N)(=O)=O)cc4)ncnc32)cc1	-18.4%	-1.0	-8.4%	-4.7%	4.7%	-16.3
